Data: the supplement of paper PMC7411054
Unmarked numbers belong to inactive results.

tested on: HepG2-CANX-COX4; test: phenotypically active (imaging signature differs from DMSO and reproducible) at any of 0.3-9 uM (binary (1 = active, 0 = inactive)); higher = active; settings: treatment time: 24 h
Method in brief: (§1)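 Two criteria together defined phenotypic activity: deviation and reproducibility. Deviation meant ≥3 of 4 wells beyond the 95th percentile of Euclidean distances in solvent control wells, and reproducibility meant a median replicate Pearson correlation above the 95th percentile of non-replicates. Wells had been treated for 24 h at 0.3, 1, 3 or 9 µM in fifteen gene-edited A549, HepG2 and WPMY1 reporter lines before live imaging.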

SMILES | phenotypically active
CCCCC1C(=O)N(c2ccccc2)N(c2ccc(O)cc2)C1=O (stereo not drawn) [oxyphenbutazone] | 0
Cc1ccccc1N1C(=O)c2cc(S(N)(=O)=O)c(Cl)cc2NC1C (stereo not drawn) [metolazone] | 0
Cc1nc(NC(=O)N2CCC[C@H]2C(N)=O)sc1-c1csc(C(C)(C)C)n1 | 1 (active)

tested on: HepG2-GM130-SQSTM1; test: as above; settings: treatment time: 24 h
Method in brief: as §1

SMILES | phenotypically active
OCc1ccccc1O[C@@H]1O[C@H](CO)[C@@H](O)[C@H](O)[C@H]1O [Salicin] | 0
O=C(c1ccc(C(=O)N2CCC(N3CCCC3)CC2)c(Nc2ccccc2)c1)N1CCC(N2CCCC2)CC1 | 1 (active)
O=c1[nH]cc(F)c(=O)[nH]1 [5-Fluorouracil] | 1 (active)
CC[C@H](C)[C@H](NC(=O)OCc1ccccc1)C(=O)N[C@@H](CCC(=O)OC(C)(C)C)C(=O)N[C@@H](C)C(=O)N[C@H](C=O)CC(C)C | 1 (active)
CN1CCN(C2=Nc3cc(Cl)ccc3Nc3ccccc32)CC1 [clozapine] | 0
Cc1cc(C(C)(C)C)c(O)c(C)c1CC1=NCCN1 [oxymetazoline] | 0
CC1(C)NC(=O)N(c2ccc([N+](=O)[O-])c(C(F)(F)F)c2)C1=O [nilutamide] | 0
CCN1CCN(C(c2cccnc2)c2cc(Cl)c3cccnc3c2O)CC1 (stereo not drawn) | 1 (active)
CCOc1cc(N2CCC(O)CC2)ccc1Nc1ncc2c(n1)N(C)c1ccccc1C(=O)N2C | 1 (active)
Cc1c2oc3c(C)ccc(C(=O)NC4C(=O)NC(C(C)C)C(=O)N5CCCC5C(=O)N(C)CC(=O)N(C)C(C(C)C)C(=O)OC4C)c3nc-2c(C(=O)NC2C(=O)NC(C(C)C)C(=O)N3CCCC3C(=O)N(C)CC(=O)N(C)C(C(C)C)C(=O)OC2C)c(N)c1=O (stereo not drawn) [Actinomycin D] | 1 (active)
